Hit rate of the full screen: of about 3,300 compounds, about 280 (8.5%) were called active.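 The calls were made as follows: active = mean growth inhibition over the two runs of 50% or more; inactive = mean growth inhibition under 50%.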 The list comes from a sample in which actives are over-represented; it also holds similar structures and randomly drawn compounds.

The assay in a line: A549 NSCLC cell proliferation inhibitors – ATP luminescence, human non-small cell lung line, primary screen (AID 371).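 Also: compound exposure lasted 72 h before the ATP read; 0% = untreated cell signal and 100% = no luminescence left.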 Conditions: at 10 µM, hits give high values.
For `Cn1c(=O)n(C)c2cc(C(=O)c3ccccc3)ccc21`, the growth inhibition was 5.5% (inactive).

Turning to `c1ccc(-n2c(Cc3cccnc3)nc3cnccc32)cc1`, the growth inhibition was -4.36% (inactive).

On to `COc1cccc(OC)c1C(=O)Nc1nc2ccc(S(C)(=O)=O)cc2s1`, for which the growth inhibition was 11.2% (inactive).

For `COc1ccc2[nH]c(C)c(C(=O)CN3CCOCC3)c2c1`, the growth inhibition is -6.74% (inactive).

For `COCCNC(=O)c1c(N)n(/N=C/c2cccs2)c2nc3ccccc3nc12`, the growth inhibition is 6.53% (inactive).

On to `Cc1cccc(N2C(=O)CC(N3CCN(Cc4ccc(Cl)cc4)CC3)C2=O)c1` (stereo unspecified), for which the growth inhibition is -1.79% (inactive).

As to `Cn1c(=O)c2c3c(sc2n2c(SCC(N)=O)nnc12)CC(C(C)(C)C)CC3` (stereo unspecified), the growth inhibition is 69.8% (active).

`C[C@]12CC[C@@H]3c4ccc(O)cc4CC[C@H]3[C@@H]1CC[C@@H]2OC(=O)CCC(=O)O`: the growth inhibition was 14.8% (inactive).

As to `CN1CCN(c2ncnc3c2[nH]c2ccc(F)cc23)CC1`, the growth inhibition was 18.6% (inactive).

Consider `Cn1c(OCc2ccc3c(c2)OCO3)nc2c1c(=O)n(Cc1cccc(Cl)c1)c(=O)n2C`, for which the growth inhibition was -0.73% (inactive).

With `C=CCc1cccc(CNc2nc3ccccc3n2C(C)C)c1O`, the growth inhibition was 74.7% (active).

On to `CC(C)COc1ccc(C(=O)OCCN2CCOCC2)c(O)c1`, for which the growth inhibition is 12.1% (inactive).

In the case of `N#Cc1c(-c2ccccc2Cl)cc(C2CC2)nc1N`, the growth inhibition was 11.8% (inactive).

Turning to `COc1cccc(C2C(C#N)=C(N)Oc3cc(C)[nH]c(=O)c32)c1OC` (stereo unspecified), the growth inhibition is 2.31% (inactive).

Consider `Brc1cccc(-c2cnc3n2CCCCC3)c1`, for which the growth inhibition is 24.1% (inactive).

As to `COc1ccc(/C(O)=C2/C(=O)C(=O)N(CCCN(C)C)C2c2ccco2)cc1Cl` (stereo unspecified), the growth inhibition is 3.4% (inactive).

Consider `Nc1nonc1-c1noc(-c2ccccc2)n1`, for which the growth inhibition was 8.32% (inactive).

In the case of `CCCCc1nc(NCCN2CCOCC2)c(C#N)c2c1COC(C)(C)C2`, the growth inhibition is 1.05% (inactive).

Consider `CCOc1ccc(C2C(C#N)=C(N)Oc3cc(C)n(CCN4CCOCC4)c(=O)c32)cc1OCC` (stereo unspecified), for which the growth inhibition was 1.16% (inactive).

Turning to `CCCCc1ccc(NC(=O)CSC2=C(C#N)C(c3ccco3)C3=C(CCCC3=O)N2)cc1` (stereo unspecified), the growth inhibition is 57.6% (active).

Regarding `CN(C)c1nc(OCCOC(=O)Nc2ccc(Cl)cc2Cl)nc(N(C)C)n1`, the growth inhibition is 25.3% (inactive).

On to `Cc1nc(N2CCN(Cc3ccccc3)CC2)c(C#N)c2c1COC(C)(C)C2`, for which the growth inhibition is 17.5% (inactive).

Take `COc1cc(NC2=CC(=O)CC(C)(C)C2)cc(OC)c1OC`: the growth inhibition was 3.91% (inactive).

With `Cc1cc2c(C)nc(Cc3ccccc3)nc2o1`, the growth inhibition was 1.92% (inactive).

With `CC1(C)Cc2c(sc3c4nnnn4c4nnnn4c23)CO1`, the growth inhibition is 62.4% (active).

Turning to `COc1ccc(N2CCN(C3CC(=O)NC3=O)CC2)cc1` (stereo unspecified), the growth inhibition was 1.16% (inactive).

For the compound `Cc1ccc(OCC(=O)N2CCC(N3CCCCCC3)CC2)cc1`, the growth inhibition is 0.02% (inactive).

With `CNCCCN1c2ccccc2CCc2ccccc21`, the growth inhibition was 39.1% (inactive).

Turning to `N#CC1=C(SCc2ccccc2)NC2=C(C(=O)CCC2)C1c1ccc2c(c1)OCO2` (stereo unspecified), the growth inhibition was 35.2% (inactive).

For `CCN(CC)CCNc1ncnc2c1[nH]c1ccc(OC)cc12`, the growth inhibition was 42.2% (inactive).

As for `CN(C)CCCn1c(NC(=O)C2CCCCC2)nc2ccccc21`, the growth inhibition is 1.53% (inactive).

Regarding `CC(C)N=c1cc2n(-c3ccc(Cl)cc3)c3ccccc3nc-2cc1Nc1ccc(Cl)cc1`, the growth inhibition was 92.5% (active).

For `COc1ccccc1-c1nn2c(-c3ccc(C(C)(C)C)cc3)nnc2s1`, the growth inhibition is 83.3% (active).

Regarding `Cc1ccc(Cn2ncc3c(N4CCN(c5ccc(C)cc5)CC4)ncnc32)cc1`, the growth inhibition was 30.8% (inactive).

Consider `CCOc1cccc(-c2nnc3sc(-c4ccc(C)cc4)nn23)c1`, for which the growth inhibition was 48.3% (inactive).

For `COC(=O)c1ccc(Oc2nc3ccccc3n3c(C)nnc23)cc1`, the growth inhibition was -4% (inactive).

`COc1ccc(Oc2nc3c(c(=O)n(C)c(=O)n3C)n2Cc2cccc(OC)c2)cc1`: the growth inhibition was 27.7% (inactive).

Regarding `COc1ccc(CCCNC(=O)CC#N)cc1OC`, the growth inhibition was 0.39% (inactive).

For `Nc1nnnn1/N=C/c1ccccn1`, the growth inhibition was 3.3% (inactive).

As for `OC1(c2cccc(C(F)(F)F)c2)CCN(c2ncnc3c2[nH]c2ccccc23)CC1`, the growth inhibition is 92.4% (active).

`N#CC1=C(N)C(C#N)(C#N)[C@H](c2ccncc2)[C@H]2CN(C(=O)OCc3ccccc3)CC=C12`: the growth inhibition is 57.7% (active).

Turning to `CCCCCOc1ccc(C(=O)NCC(=O)NCC(=O)OCC)cc1`, the growth inhibition was 36.1% (inactive).

As for `O=C(O)C1CSC(CCc2ccccc2)N1` (stereo unspecified), the growth inhibition was 5.85% (inactive).

`CCCCn1c(O)c(C=NCCCN(C)C)c(=O)[nH]c1=O`: the growth inhibition was -0.32% (inactive).

Consider `Cc1ccc(Cn2ncc3c(N4CCOCC4)ncnc32)cc1`, for which the growth inhibition was 19.4% (inactive).

As for `Cc1sc(-n2c(C)ccc2C)c(C#N)c1C`, the growth inhibition was -0.27% (inactive).

With `Cn1c(NCc2ccccc2)nc2c1c(=O)n(Cc1ccc(Br)cc1)c(=O)n2C`, the growth inhibition was 72.5% (active).

Take `COc1ccc(C2(CN(C(C)=O)C(C)=O)CCCC2)cc1OC`: the growth inhibition is 9.44% (inactive).

On to `CC1(C)CC(=O)C(C=N)=C(O)C1`, for which the growth inhibition is 1.41% (inactive).

With `Cc1c(CCC#N)c(N2CCN(C3CCCCC3)CC2)n2c(nc3ccccc32)c1C#N`, the growth inhibition was 89.1% (active).

`Cn1c(=O)c2c(nc(NCc3ccco3)n2Cc2ccc(Cl)cc2Cl)n(C)c1=O`: the growth inhibition was 0.48% (inactive).

As for `COc1ccc(CC(=O)Nc2cccc(-c3nnc(-c4ccco4)o3)c2)cc1`, the growth inhibition is 64% (active).

For `Clc1ccc(COc2ccccn2)c(Cl)c1`, the growth inhibition was 1.66% (inactive).

On to `Cn1c(N2CCOCC2)nc2c1c(=O)n(Cc1ccc(Cl)cc1)c(=O)n2C`, for which the growth inhibition was 17.2% (inactive).

With `Nc1nc(N)c2nc(-c3ccccc3)c(N)nc2n1`, the growth inhibition is 82.4% (active).

Take `Cc1cc(=O)n(CCC(=O)O)c2ccccc12`: the growth inhibition was 0.16% (inactive).

As to `Clc1cccc(-c2nn3c(COc4ccccc4)nnc3s2)c1`, the growth inhibition is -1.72% (inactive).

As for `Oc1c(C=NCc2ccncc2)sc2ccccc12`, the growth inhibition is 3.71% (inactive).

`CC(NC(=O)Nc1ncccn1)(C(F)(F)F)C(F)(F)F`: the growth inhibition is 0.51% (inactive).

Take `COc1cc(-c2nn3c(-c4ccco4)nnc3s2)cc(OC)c1OC`: the growth inhibition was 0.05% (inactive).

As to `COc1ccc(Nc2nnc(C)c3ccccc23)cc1C(N)=O`, the growth inhibition was -0.95% (inactive).

For the compound `CCC(C(=O)OCCN(CC)CC)c1ccccc1` (stereo unspecified), the growth inhibition is 5.51% (inactive).

Turning to `CCNc1nc(NC(C)C)nc(N(C#N)C(C)C(=O)N(C)C)n1` (stereo unspecified), the growth inhibition is 2.18% (inactive).

As to `C=CCOn1c(=O)c(-c2cc3ccccc3o2)[n+]([O-])c2ccccc21`, the growth inhibition was 8.84% (inactive).

Turning to `CC1CC(C(F)(F)F)n2ncnc2N1` (stereo unspecified), the growth inhibition is 2.4% (inactive).

Regarding `Cc1nc2sccn2c(=O)c1CCN1CCC(=C(c2ccc(F)cc2)c2ccc(F)cc2)CC1`, the growth inhibition is 92.5% (active).

The record behind these values is PubChem BioAssay AID371 (SRMLSC, 2006).
